The text below walks through data of PubChem BioAssay (EPA / NIEHS).

The source made the active and inactive calls. How the source made its calls: active means hit-call score of the fitted dose curve at least 0.9, where 1 is the maximum; inactive means score below 0.9.

As usually defined, the AC50 is the concentration at which the activity in the assay is half-maximal.

Read-out in test [1]: Vascular endothelial growth factor receptor 2 (Homo sapiens) (UniProt P35968)
The experiment in a line: BSK_4H_VEGFRII: BioMAP Diversity Plus: 4H Assay for Vascular endothelial growth factor receptor 2 (VEGFR2) Biomarker Activity (AID 2283031).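 On AC50: cell-surface VEGFR2 protein level quantified by ELISA.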 The conditions noted are these: primary human endothelial cells (HUVEC); actives raise or lower the signal. The procedure, abridged: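 ELISA read-out of VEGFRII in primary human umbilical vein endothelium, taken 24 h after chemical treatment. Responses are expressed relative to DMSO, with bidirectional fitting.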

Read-out in test [2]: Human Leukocyte Antigen - DR isotype (HLADR), HLA-DRA (gene 3122)
Description: BSK_BE3C_HLADR: BioMAP Diversity Plus: BE3C Assay for Human Leukocyte Antigen - DR isotype (HLADR) Biomarker Activity (AID 2283032). Particulars: primary human bronchial epithelial cells; actives raise or lower the signal. The procedure, abridged:
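ELISA read-out of HLA-DR on human lung bronchial epithelial primary cells, measured 24 h post-dosing. Both increases and decreases were scored relative to DMSO vehicle.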

Read-out in test [3]: Vascular cell adhesion molecule 1 (VCAM1), VCAM1 (gene 7412)
The experiment in a line: BSK_4H_VCAM1: BioMAP Diversity Plus: 4H Assay for Vascular cell adhesion molecule 1 (VCAM1) Biomarker Activity (AID 2283033).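 On outcome: cell-surface VCAM-1 protein measured by ELISA.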 The conditions noted are these: primary human endothelial cells (HUVEC); actives raise or lower the signal. An outline of the steps:
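ELISA read-out of VCAM-1 on human umbilical vein endothelium 24 hours after chemical dosing; gain or loss of signal was fitted relative to DMSO, with sulforhodamine B staining of parallel cultures flagging overt cytotoxicity.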

Read-out in test [4]: Interferon-gamma inducible Protein 10 (IP10), CXCL10 (gene 3627)
Description: BSK_BE3C_IP10: BioMAP Diversity Plus: BE3C Assay for Interferon-gamma inducible Protein 10 (IP10) Biomarker Activity (AID 2283034). Particulars: primary human bronchial epithelial cells; actives raise or lower the signal. An outline of the steps: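 Chemical is dosed onto human lung bronchial epithelial primary cells, cultures are incubated 24 h, and IP-10 is then quantified by ELISA. Gain or loss of signal is fitted in both directions relative to DMSO.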

Read-out in test [5]: Monokine induced gamma interferon (MIG), CXCL9 (gene 4283)
Description: BSK_BE3C_MIG: BioMAP Diversity Plus: BE3C Assay for Monokine induced gamma interferon (MIG) Biomarker Activity (AID 2283035). The conditions noted are these: primary human bronchial epithelial cells; actives raise or lower the signal. The procedure, abridged: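 ELISA read-out of MIG in human lung bronchial epithelial primary cultures, 24 h post-dosing. Bidirectional curve fit vs DMSO baseline.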

Read-out in test [6]: Transforming growth factor beta 1 (TGFb1), TGFB1 (gene 7040)
Description: BSK_BE3C_TGFb1: BioMAP Diversity Plus: BE3C Assay for Transforming growth factor beta 1 (TGFb1) Biomarker Activity (AID 2283036;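 further: TGF-b1 protein level measured by ELISA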). Particulars: primary human bronchial epithelial cells; actives raise or lower the signal. The procedure, abridged:
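Primary human lung bronchial epithelial cells; compound exposure 24 h; TGF-b1 by ELISA; bidirectional fit, DMSO baseline. Parallel SRB total-protein staining for cytotoxicity.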

Read-out in test [7]: Plasminogen activator inhibitor-1 (PAI1), SERPINE1 (gene 5054)
Description: BSK_BE3C_PAI1: BioMAP Diversity Plus: BE3C Assay for Plasminogen activator inhibitor-1 (PAI1) Biomarker Activity (AID 2283037). Particulars: primary human bronchial epithelial cells; actives raise or lower the signal. The procedure, abridged:
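Primary human lung bronchial epithelial cells; chemical dosing; 24 h; PAI-1 measured by ELISA; bidirectional fit referenced to DMSO as negative control.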

Read-out in test [8]: urokinase plasminogen activator (uPA), PLAU (gene 5328)
Description: BSK_BE3C_uPA: BioMAP Diversity Plus: BE3C Assay for urokinase plasminogen activator (uPA) Biomarker Activity (AID 2283038).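 On outcome: uPA protein level quantified by ELISA in cell cultures; uPA read one day after compound addition.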 Particulars: primary human bronchial epithelial cells; actives raise or lower the signal. The procedure, abridged: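 Bronchial epithelial cells (human, primary); chemical 24 h; uPA by ELISA; bidirectional fit vs DMSO. SRB (0.1%, after 10% TCA fixation, 560 nm) in parallel cultures for cytotoxicity.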

Read-out in test [9]: Urokinase-type plasminogen activator receptor (uPAR), PLAUR (gene 5329)
Description: BSK_BE3C_uPAR: BioMAP Diversity Plus: BE3C Assay for Urokinase-type plasminogen activator receptor (uPAR) Biomarker Activity (AID 2283039).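 On outcome: uPAR protein level measured by ELISA on the cells; cells exposed to compound for one day before measurement.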 Particulars: primary human bronchial epithelial cells; actives raise or lower the signal. The procedure, abridged: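 Human bronchial epithelial primary cells; chemical exposure 24 h; uPAR by ELISA; bidirectional fit vs DMSO control.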

Read-out in test [10]: Interleukin-6 (IL6), IL6 (gene 3569)
Description: BSK_CASM3C_IL6: BioMAP Diversity Plus: CASM3C Assay for Interleukin-6 (IL6) Biomarker Activity for (AID 2283040). Particulars: primary human coronary artery smooth muscle cells; actives raise or lower the signal.

Read-out in test [11]: Tissue plasminogen activator (tPA), PLAT (gene 5327)
Description: BSK_BE3C_tPA: BioMAP Diversity Plus: BE3C Assay for Tissue plasminogen activator (tPA) Biomarker Activity (AID 2283041).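 On outcome: tPA level quantified by ELISA one day after compound addition.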 Particulars: primary human bronchial epithelial cells; actives raise or lower the signal. An outline of the steps: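 Primary human lung bronchial epithelial cultures receive test chemical; after 24 h, tPA is quantified by ELISA, and gain or loss of signal is fitted bidirectionally relative to DMSO baseline.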

Read-out in test [12]: Interleukin-8 (IL8), CXCL8 (gene 3576)
Description: BSK_CASM3C_IL8: BioMAP Diversity Plus: CASM3C Assay for Interleukin-8 (IL8) Biomarker Activity (AID 2283042).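 Further: IL-8 protein level quantified by ELISA.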 The conditions noted are these: primary human coronary artery smooth muscle cells; actives raise or lower the signal.

Read-out in test [13]: Human Leukocyte Antigen - DR isotype (HLADR), HLA-DRA (gene 3122)
Description: BSK_CASM3C_HLADR: BioMAP Diversity Plus: CASM3C Assay for Human Leukocyte Antigen - DR isotype (HLADR) Biomarker Activity (AID 2283043).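 Further: cell-surface HLA-DR protein level quantified by ELISA.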 Particulars: primary human coronary artery smooth muscle cells; actives raise or lower the signal.

Read-out in test [14]: Macrophage colony-stimulating factor (MCSF), CSF1 (gene 1435)
The experiment in a line: BSK_CASM3C_MCSF: BioMAP Diversity Plus: CASM3C Assay for Macrophage colony-stimulating factor (MCSF) Biomarker Activity (AID 2283044).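 Further: M-CSF protein amount quantified by ELISA after 24 h exposure.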 The conditions noted are these: primary human coronary artery smooth muscle cells; actives raise or lower the signal.

Read-out in test [15]: Low-density lipoprotein receptor (LDLR), LDLR (gene 3949)
The experiment in a line: BSK_CASM3C_LDLR: BioMAP Diversity Plus: CASM3C Assay for Low-density lipoprotein receptor (LDLR) Biomarker Activity (AID 2283045).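 Further: LDLR protein level on the cell surface quantified by ELISA.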 The conditions noted are these: primary human coronary artery smooth muscle cells; actives raise or lower the signal.

Read-out in test [16]: Monocyte Chemoattractant Protein-1 (MCP1), CCL2 (gene 6347)
The experiment in a line: BSK_CASM3C_MCP1: BioMAP Diversity Plus: CASM3C Assay for Monocyte Chemoattractant Protein-1 (MCP1) Biomarker Activity (AID 2283046).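 Further: MCP-1 level quantified by ELISA 24 h after dosing.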 The conditions noted are these: primary human coronary artery smooth muscle cells; actives raise or lower the signal.

A short description of test [17]: BSK_CASM3C_Proliferation: Cell Proliferation Assessment in the BioMAP Diversity Plus: CASM3C Assay (AID 2283047).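 Further: sulforhodamine B total protein stain as relative cell number at 560 nm; sub-confluent cells exposed 48 h before staining; fitted both ways against DMSO so gain or loss of cell number.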 Particulars: primary human coronary artery smooth muscle cells.
Read-out in test [18]: Monokine induced gamma interferon (MIG), CXCL9 (gene 4283)
The experiment in a line: BSK_CASM3C_MIG: BioMAP Diversity Plus: CASM3C Assay for Monokine induced gamma interferon (MIG) Biomarker Activity (AID 2283048).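 Further: MIG protein level measured by ELISA.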 Particulars: primary human coronary artery smooth muscle cells; actives raise or lower the signal.

Read-out in test [19]: serum amyloid A (SAA), SAA1 (gene 6288)
Description: BSK_CASM3C_SAA: BioMAP Diversity Plus: CASM3C Assay for serum amyloid A (SAA) Biomarker Activity (AID 2283049).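 Further: SAA protein level quantified by ELISA.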 Particulars: primary human coronary artery smooth muscle cells; actives raise or lower the signal.

Test [20] can be described thus: BSK_CASM3C_SRB: Viability Assessment in the BioMAP Diversity Plus: CASM3C Assay (AID 2283050).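 Further: total protein by SRB staining as cytotoxicity measure in parallel cultures.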 The conditions noted are these: primary human coronary artery smooth muscle cells.

Consider `C[C@]12CC[C@@H]3c4ccc(O)cc4CC[C@H]3[C@@H]1C[C@@H](O)[C@@H]2O`, for which the outcome in [1], in [2], in test [3], in test [4], in test [5] and in test [6] was inactive. Moreover, the outcome in [7], in test [8], in test [9], in test [10], in test [11] and in test [12] was inactive. Further, the result in test [13], in test [15], in test [16], in test [17], in test [18] and in test [19] was inactive. Besides, the result in [20] was inactive. In [14], the AC50 is 8.12 µM (active).

As for `O=C(NO)c1ccccc1`, the outcome in test [1], in [2], in [3], in test [4], in test [5] and in test [6] was inactive. Also, the result in test [7], in [8], in [9], in [10], in test [11] and in [12] was inactive. In addition, the result in [13], in test [15], in test [16], in [17], in [18] and in [19] was inactive. In test [20], the result was inactive. Also, the concentration at half-maximal activity (AC50) in test [14] was 2.51 µM (active).

For the molecule `NC(=NCCCCCCN=C(N)/N=C(\N)Nc1ccc(Cl)cc1)/N=C(\N)Nc1ccc(Cl)cc1`, the AC50 in test [1] was 4.47 µM (active); in [2], 3.83 µM (active); in test [3], 5.68 µM (active); in test [4], 4.26 µM (active); in test [5] it was 11.9 µM (active); in [7] it was 1.46 µM (active). The AC50 in test [8] is 3.31 µM (active); in test [9] it was 3.1 µM (active); in test [10], 7.19 µM (active); in test [11] it was 1.37 µM (active); in [12], 9.32 µM (active); in [13], 6.06 µM (active). Moreover, the concentration at half-maximal activity (AC50) in test [14] was 7.55 µM (active); in [15] it was 5.55 µM (active); in test [17], 4.91 µM (active); in [18] it was 13.2 µM (active); in [19], 5.67 µM (active); in test [20] it was 4.9 µM (active). Besides, the outcome in test [6] was inactive.

`COc1cccc(O)c1`: the outcome in [1], in [2], in [3], in test [5], in test [6] and in test [7] was inactive. Besides, the outcome in test [8], in test [9], in [10], in test [11], in [12] and in test [13] was inactive. For the same molecule, the outcome in test [14], in [15], in [16], in test [17], in [18] and in test [19] was inactive. Besides, in [20], the outcome was inactive.

On to `C=CC(C)(CCC=C(C)C)OC(C)=O` (stereo unspecified), for which the AC50 in test [1] is 31.5 µM (active); in [2] it was 30.2 µM (active); in [3], 30.5 µM (active); in test [9] it was 27.1 µM (active); in test [11], 26.3 µM (active); in [13], 32 µM (active). Further, the AC50 in test [14] was 35.8 µM (active); in [16], 26.6 µM (active); in [17], 30.6 µM (active); in [19] it was 28.7 µM (active); in test [20] it was 32.6 µM (active). The outcome in test [5], in [6], in test [7], in [8], in test [10] and in [12] was inactive. The result in test [15] and in test [18] was inactive.

As for `O=C(c1ccccc1)c1ccccc1`, the result in [1], in [2], in test [3], in test [5], in [6] and in [7] was inactive. For the same molecule, the result in test [8], in test [9], in [10], in test [11], in test [12] and in test [13] was inactive. In addition, the outcome in [14], in [15], in test [16], in test [17], in test [18] and in test [19] was inactive. For the same molecule, the outcome in test [20] was inactive.
